# From PubChem BioAssay (NCI)
# The panel holds about 79,000 compounds, 15% with a hit somewhere; the sample as a whole holds those more often. Unmarked numbers belong to inactive results. Calls of active or inactive are those of the source. Cut-off read from the data, not from the text of the source: active = growth inhibition above about 70%; inactive = the rest.
# Columns and labels:
# [1] = NCI Yeast Anticancer Drug Screen. Data for the rad52 strain (AID 147);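 note: 0% = growth of vehicle-treated control cultures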; details: S. cerevisiae rad52 mutant growth inhibition, stronger effect = higher value
# Outline: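 Growth of repair-deficient yeast cells was compared between compound-treated and vehicle-treated cultures to give percent inhibition.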
# [2] = NCI Yeast Anticancer Drug Screen. Data for the wt1 strain (AID 149);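 note: 0% = growth of vehicle-treated wt1 cultures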; details: S. cerevisiae wt1 strain (SPY 50644) growth inhibition, stronger effect = higher value
# Outline: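 wt1 yeast, compound-treated; % growth inhibition vs vehicle control.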
# [3] = NCI Yeast Anticancer Drug Screen. Data for the mgt1 strain (AID 153); details: S. cerevisiae mgt1 mutant growth inhibition, stronger effect = higher value
# Outline: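 Compounds were applied to mgt1 mutant yeast, and growth was then compared against vehicle-treated control cultures to give percent inhibition.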
# [4] = NCI Yeast Anticancer Drug Screen. Data for the rad50 strain (AID 155);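 note: 0% = growth of vehicle-only cultures of the same strain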; details: S. cerevisiae rad50 strain growth inhibition, stronger effect = higher value
# Outline: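 Genetically altered yeast (DNA repair pathway); compound treatment; growth inhibition vs vehicle ctrl.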
# [5] = NCI Yeast Anticancer Drug Screen. Data for the mec2-1 strain (AID 157); details: S. cerevisiae mec2-1 strain, stronger effect = higher value
# Outline: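 Compounds were applied to mec2-1 yeast cells. Their growth was then compared with that of vehicle-treated cultures to give growth inhibition.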
# [6] = NCI Yeast Anticancer Drug Screen. Data for the rad14 strain (AID 159);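 note: 0% = growth of vehicle-treated control cultures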; details: S. cerevisiae rad14 strain growth inhibition, stronger effect = higher value
# Outline: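 Test compounds were applied to a repair-deficient yeast strain. Its growth was then compared with that of cultures given vehicle alone, and inhibition was expressed relative to those controls.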
# [7] = NCI Yeast Anticancer Drug Screen. Data for the sgs1 mgt1 strain (AID 161);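 note: 0% = growth of cultures given vehicle only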; details: S. cerevisiae sgs1 mgt1 strain, stronger effect = higher value
# Outline: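 Percent growth inhibition was derived by comparing compound-exposed mutant yeast with vehicle-exposed cultures. The strain carries alterations in DNA damage repair.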
# [8] = NCI Yeast Anticancer Drug Screen. Data for the CLN2oe strain (AID 163);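 note: 0% = growth of vehicle-only control cultures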; details: S. cerevisiae CLN2oe strain, stronger effect = higher value
# Outline: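 Cells of an engineered yeast line with disturbed cell-cycle regulation are treated with compound. Inhibition of growth is then calculated relative to the vehicle-treated reference.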
# [9] = NCI Yeast Anticancer Drug Screen. Data for the cln2 rad14 strain (AID 165);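 note: 0% = growth equal to vehicle treated cultures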; details: S. cerevisiae cln2 rad14 strain, stronger effect = higher value
# Outline: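 Strain: cln2 rad14 yeast, altered in cell cycle control and DNA damage repair. Read-out: growth inhibition vs vehicle.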
# [10] = NCI Yeast Anticancer Drug Screen. Data for the bub3 strain (AID 167); details: S. cerevisiae bub3 mutant strain, stronger effect = higher value
# Outline: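 Yeast carrying a defined mutation is treated with each compound, and growth is compared with that of vehicle-exposed cells to give inhibition.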
# [11] = NCI Yeast Anticancer Drug Screen. Data for the wt2 strain (AID 169);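 note: 0% = growth of vehicle-treated yeast cultures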; details: S. cerevisiae wt2 strain growth inhibition, stronger effect = higher value
# Outline: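 Growth of compound-treated yeast is measured and expressed as inhibition relative to vehicle-only controls.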
# [12] = NCI Yeast Anticancer Drug Screen. Data for the mlh1 strain (AID 171);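 note: 0% = growth of vehicle-treated control cultures of the same strain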; details: S. cerevisiae mlh1 strain growth inhibition, stronger effect = higher value
# Outline: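 Test agents were incubated with yeast bearing a defined DNA damage repair or cell cycle control alteration; values are growth inhibition normalised to vehicle-treated cultures.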
# [13] = NCI Yeast Anticancer Drug Screen. Data for the sgs1 strain (AID 173);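 note: 0% = growth of vehicle-only control cultures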; details: S. cerevisiae sgs1 mutant, stronger effect = higher value
# Outline: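 Strain with an altered DNA repair or cell cycle pathway exposed to compound. Growth then measured. Value = inhibition versus vehicle control.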
# [14] = NCI Yeast Anticancer Drug Screen. Data for the mlh1 rad18 strain (AID 175); details: S. cerevisiae mlh1 rad18 strain growth inhibition, stronger effect = higher value
# Outline: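 A repair-deficient yeast strain is exposed to test compound, and growth is scored relative to vehicle-treated controls.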
# [15] = at 5.0 µM (retest, dose inferred, filed as 0.5)
# [16] = at 50.0 µM (retest, dose inferred, filed as 5.0)
structure (smiles),measurement,setting,value
Cc1cc2c(cc1C)[n+]([O-])c(-c1nc3ccccc3s1)c(N)[n+]2[O-],growth inhibition,[1]; at 1.2 µM,2%
same,growth inhibition,[1]; at 3.7 µM,10%
same,growth inhibition,[1]; at 11.0 µM,20%
same,growth inhibition,[1]; at 33.0 µM,35%
same,growth inhibition,[1]; at 100.0 µM,88% (active)
same,growth inhibition,[2]; at 1.2 µM,10%
same,growth inhibition,[2]; at 3.7 µM,13%
same,growth inhibition,[2]; at 11.0 µM,17%
same,growth inhibition,[2]; at 33.0 µM,20%
same,growth inhibition,[2]; at 100.0 µM,25%
same,growth inhibition,[3]; at 1.2 µM,11%
same,growth inhibition,[3]; at 3.7 µM,18%
same,growth inhibition,[3]; at 11.0 µM,23%
same,growth inhibition,[3]; at 33.0 µM,40%
same,growth inhibition,[3]; at 100.0 µM,94% (active)
same,growth inhibition,[4]; at 1.2 µM,0%
same,growth inhibition,[4]; at 3.7 µM,10%
same,growth inhibition,[4]; [15],3%
same,growth inhibition,[4]; at 11.0 µM,23%
same,growth inhibition,[4]; at 33.0 µM,40%
same,growth inhibition,[4]; [16],58%
same,growth inhibition,[4]; at 50.0 µM,87.8% (active)
same,growth inhibition,[4]; at 100.0 µM,93% (active)
same,growth inhibition,[5]; at 1.2 µM,11%
same,growth inhibition,[5]; at 3.7 µM,21%
same,growth inhibition,[5]; [15],23%
same,growth inhibition,[5]; at 11.0 µM,26%
same,growth inhibition,[5]; at 33.0 µM,37%
same,growth inhibition,[5]; [16],79% (active)
same,growth inhibition,[5]; at 50.0 µM,76% (active)
same,growth inhibition,[5]; at 100.0 µM,97% (active)
same,growth inhibition,[6]; at 1.2 µM,1%
same,growth inhibition,[6]; at 3.7 µM,14%
same,growth inhibition,[6]; at 11.0 µM,22%
same,growth inhibition,[6]; at 33.0 µM,29%
same,growth inhibition,[6]; at 100.0 µM,85% (active)
same,growth inhibition,[7]; [15],28%
same,growth inhibition,[7]; [16],89% (active)
same,growth inhibition,[7]; at 50.0 µM,80.6% (active)
same,growth inhibition,[8]; at 1.2 µM,-1%
same,growth inhibition,[8]; at 3.7 µM,5%
same,growth inhibition,[8]; at 11.0 µM,18%
same,growth inhibition,[8]; at 33.0 µM,10%
same,growth inhibition,[8]; at 100.0 µM,25%
same,growth inhibition,[9]; [15],2%
same,growth inhibition,[9]; [16],41%
same,growth inhibition,[9]; at 50.0 µM,81.5% (active)
same,growth inhibition,[10]; at 1.2 µM,11%
same,growth inhibition,[10]; at 3.7 µM,32%
same,growth inhibition,[10]; [15],47%
same,growth inhibition,[10]; at 11.0 µM,46%
same,growth inhibition,[10]; at 33.0 µM,53%
same,growth inhibition,[10]; [16],92% (active)
same,growth inhibition,[10]; at 50.0 µM,93.7% (active)
same,growth inhibition,[10]; at 100.0 µM,96% (active)
same,growth inhibition,[11]; at 1.2 µM,14%
same,growth inhibition,[11]; at 3.7 µM,18%
same,growth inhibition,[11]; at 11.0 µM,18%
same,growth inhibition,[11]; at 33.0 µM,21%
same,growth inhibition,[11]; at 100.0 µM,58%
same,growth inhibition,[12]; at 1.2 µM,6%
same,growth inhibition,[12]; at 3.7 µM,14%
same,growth inhibition,[12]; at 11.0 µM,17%
same,growth inhibition,[12]; at 33.0 µM,20%
same,growth inhibition,[12]; at 100.0 µM,55%
same,growth inhibition,[13]; at 1.2 µM,10%
same,growth inhibition,[13]; at 3.7 µM,21%
same,growth inhibition,[13]; at 11.0 µM,24%
same,growth inhibition,[13]; at 33.0 µM,39%
same,growth inhibition,[13]; at 100.0 µM,79% (active)
same,growth inhibition,[14]; [15],33%
same,growth inhibition,[14]; [16],90% (active)
same,growth inhibition,[14]; at 50.0 µM,94.9% (active)
